# A selection: hits, their analogues and other compounds. The true share with any hit is near 2.1%.
# STAT3 SMM: STAT3 (human) binding; actives 0.2% (n = 17,000); P40763; AID 624138; Small molecule microarray, His-STAT3 binding, anti-His fluorescence; calls only;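 active means compounds whose four printed spots each show fluorescence over background unusually high for their array block, chance value under 7%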
# c-Myc SMM: c-Myc (human) binding; P01106; small molecule microarray, His-c-Myc binding, anti-His fluorescence; calls only; actives 1.5% (n = 17,000); AID 624141;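 active means spot fluorescence over background with P-value below 7% in all four replicate spots, showing protein binding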;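 further: score is binary with 100 for all four spots passing and 0 otherwise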
# NFkB SMM: binders of human NF-kappa-B p105; P19838; Small molecule microarray, anti-His fluorescence binding; calls only; actives 1.3% (n = 17,000); AID 624139;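 active means spot fluorescence over background significantly raised, with a chance value under 7% in all four replicate spots of the compound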;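 further: probe protein is his-tagged human p50 processed subunit at 1 µg/ml; raw spot fluorescence signals with no normalization applied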
# mut p53 SMM: mutant p53 (human) binding | small molecule microarray binding, anti-GST fluorescence | calls only | actives 0.4% (n = 17,000);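 active means compounds whose four printed spots each glow above background more than chance allows, each with a p-value under 7%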
# * hit, by the source's call; i = inactive; + = active, no number.
SMILES,STAT3 SMM,c-Myc SMM,NFkB SMM,mut p53 SMM
CO[C@H]1[C@@H](O)[C@@H](C)O[C@@H](OC2CCC3(C)C(CC[C@@H]4[C@@H]3CCC3(C)C(C5=CC(=O)OC5)C(O)CC43O)C2)[C@@H]1O (some centres not stated),i,i,i,i
CC[C@@H](CO)NC(=O)[C@@H]1C=C2c3cccc4c3c(cn4C)C[C@H]2N(C)C1,i,+,i,i
COC1CC(OC2CCC3(C)C(CCC4(O)C3CC(OC(=O)c3ccccc3)C3(C)C(O)(C(C)=O)CCC43O)C2)OC(C)C1OC1CC(OC)C(OC2OC(C)C(O)C(OC)C2O)C(C)O1 (configuration not stated),i,+,+,i
Cc1ccc2c(c1)Cc1c(C(=O)NC3CCCCC3)nn(-c3ccc(Cl)cc3Cl)c1-2,i,i,+,i
CNCC(O)c1ccc(O)c(OC)c1 (configuration not stated),i,i,i,i
O=C1/C(=C/c2ccccc2)C[C@@]2(O)C3Cc4ccc(O)c5c4[C@@]2(CCN3CC2CC2)[C@H]1O5,i,i,i,i
CCC(CO)NC(=O)C1C=C2c3cccc4[nH]cc(c34)CC2N(C)C1 (configuration not stated),i,+,+,i
CC[C@@H]1/C=C\C=C\C[C@H](C)[C@@H](O)[C@](C)(O)C(=O)[C@H](C)[C@@H](O)[C@H](C)C(=O)[C@H](C)[C@@H](O)[C@H](C)/C=C/C(=O)O[C@H]2[C@@H](C)[C@@H](CC1)O[C@@]1(CC[C@@H](C)[C@@H](C[C@H](C)O)O1)[C@@H]2C,i,i,i,i
O=C(O)C1C2CCC(O2)C1C(=O)NCCc1ccccc1 (configuration not stated),i,+,i,i
CC(C)C1(NC(=O)C2CC3c4cccc5[nH]cc(c45)CC3N(C)C2)OC2(O)C3CCCN3C(=O)C(Cc3ccccc3)N2C1=O (configuration not stated),i,i,i,i
CC(=O)c1c(C)n(Cc2ccccc2)c2c(Cl)c(Cl)c(Cl)c(OCC(=O)O)c12,i,i,i,i
CCC(C)[C@H]1C(=O)O[C@H](C(C)C)C(=O)N(C)[C@@H](C(C)C)C(=O)O[C@H](C(C)C)C(=O)N(C)[C@@H](C(C)C)C(=O)O[C@H](C(C)C)C(=O)N1C (some centres not stated),i,i,+,i
